Data reported in PubChem BioAssay AID1159580 (chemical genetic matrix, 2015).
Several values for one entry are separate records, joined by “and”; a condition that tells them apart may be missing. Identical values can stand only once. About 2,000 (36%) of roughly 5,500 compounds were called active. Not shown: some 18% with an inconclusive outcome. Cut-off read from the data, not from the text of the source: active = normalized growth mostly below about 0.91 (no sharp cut-off); inconclusive = no clear call, values can overlap the other calls; inactive = mostly above about 0.92. Some of the results follow.

Test: chemical genetic growth profiling, strain panel (AID 1159580);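 note: tested at 20 µM; growth read once vehicle control cultures reached saturation at 30 °C; 1 = growth at the plate median or of vehicle wells; lower values mean less growth of the strain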
Conditions: S. cerevisiae deletion strains, growth OD

Measured: normalized growth

CC1(C)S[C@@H]2[C@H](NC(=O)[C@H](NC(=O)N3CCNC3=O)c3ccccc3)C(=O)N2C1C(=O)O (stereo partly drawn)
inactive: locus YAL021C, strain ccr4, hits give low values 0.989 | locus YAL026C, strain drs2, hits give low values 0.984 | locus YAL030W, strain snc1, hits give low values 0.969 | locus YBL061C, strain skt5, hits give low values 0.971 | locus YBR009C, strain hhf1, hits give low values 0.995 | locus YBR021W, strain FUR4, hits give low values 1.04 | locus YBR023C, strain chs3, hits give low values 0.979 | locus YBR171W, strain sec66, hits give low values 0.974 | locus YBR229C, strain ROT2, hits give low values 1 | locus YBR231C, strain swc5, hits give low values 0.984 | locus YBR279W, strain paf1, hits give low values 0.993 | locus YCL011C, strain gbp2, hits give low values 0.964 | locus YCL016C, strain dcc1, hits give low values 0.986 | locus YCL029C, strain bik1, hits give low values 0.99 | locus YCL061C, strain MRC1, hits give low values 0.99 | locus YCL069W, strain vba3, hits give low values 0.996 | locus YCR088W, strain abp1, hits give low values 0.985 | locus YDL005C, strain med2, hits give low values 0.978 | locus YDL035C, strain GPR1, hits give low values 0.992 | locus YDL040C, strain nat1, hits give low values 0.984 | locus YDL074C, strain BRE1, hits give low values 1.06 | locus YDL101C, strain DUN1, hits give low values 0.998 | locus YDL134C, strain PPH21, hits give low values 1 | locus YDL185W, strain tfp1, hits give low values 0.952 | locus YDL192W, strain arf1, hits give low values 0.982 | locus YDR001C, strain nth1, hits give low values 0.975 | locus YDR069C, strain doa4, hits give low values 0.988 | locus YDR101C, strain arx1, hits give low values 1.03 | locus YDR137W, strain rgp1, hits give low values 0.977 | locus YDR159W, strain sac3, hits give low values 1 | locus YDR162C, strain NBP2, hits give low values 0.972 | locus YDR195W, strain ref2 0.995 | locus YDR297W, strain sur2, hits give low values 0.979 | locus YDR318W, strain mcm21, hits give low values 0.988 | locus YDR334W, strain swr1, hits give low values 0.935 | locus YDR335W, strain msn5, hits give low values 0.971 | locus YDR388W, hits give low values 0.987 | locus YDR392W, strain spt3, hits give low values 0.908 | locus YDR502C, strain sam2, hits give low values 1 | locus YEL003W, strain gim4, hits give low values 0.994 | locus YEL037C, strain rad23, hits give low values 0.984 | locus YEL061C, strain CIN8 (second series), hits give low values 0.984 | locus YEL061C, strain CIN8, hits give low values 0.996 | locus YER015W, strain faa2, hits give low values 0.971 | locus YER016W, strain bim1, hits give low values 1 | locus YER110C, hits give low values 0.982 | locus YER111C, strain swi4, hits give low values 0.983 | locus YER155C, strain BEM2 (second series), hits give low values 0.993 | locus YER155C, strain BEM2, hits give low values 1.01 | locus YER167W, strain BCK2, hits give low values 0.997 | locus YFR010W, strain ubp6, hits give low values 0.967 | locus YGL078C, strain dbp3, hits give low values 0.989 | locus YGL086W, strain mad1, hits give low values 1.02 | locus YGL167C, strain pmr1, hits give low values 0.987 | locus YGL173C, strain kem1, hits give low values 0.967 | locus YGL227W, strain vid30, hits give low values 0.994 | locus YGL240W, strain doc1, hits give low values 1 | locus YGL248W, strain PDE1, hits give low values 1.01 | locus YGL253W, strain hxk2, hits give low values 0.996 | locus YGR135W, strain pre9, hits give low values 0.95 | locus YGR252W, strain gcn5, hits give low values 1 | locus YHR013C, strain ard1, hits give low values 0.957 | locus YHR027C, strain rpn1, hits give low values 0.966 | locus YHR030C, strain SLT2, hits give low values 0.984 and 0.983 | locus YHR079C, strain IRE1 (second series), hits give low values 0.983 | locus YHR079C, strain IRE1, hits give low values 0.963 | locus YHR094C, strain hxt1, hits give low values 0.982 | locus YHR129C, strain ARP1, hits give low values 0.997 | locus YHR142W, strain chs7, hits give low values 0.955 | locus YHR200W, strain rpn10, hits give low values 0.989 | locus YIL066C, strain RNR3, hits give low values 0.99 | locus YIL073C, strain SPO22, hits give low values 0.902 | locus YIL125W, strain kgd1, hits give low values 1 | locus YIR030C, strain dcg1, hits give low values 0.969 | locus YJL092W, strain hpr5, hits give low values 0.988 | locus YJL095W, strain BCK1 (second series), hits give low values 0.989 | locus YJL095W, strain BCK1, hits give low values 1.04 and 0.971 | locus YJL115W, strain asf1, hits give low values 0.96 | locus YJL129C, strain trk1, hits give low values 1.01 | locus YJL134W, strain LCB3, hits give low values 0.993 | locus YJL154C, strain vps35, hits give low values 0.972 | locus YJL164C, strain tpk1, hits give low values 0.996 | locus YJL166W, strain qcr8, hits give low values 0.956 | locus YJL168C, strain set2, hits give low values 0.998 | locus YJL187C, strain SWE1 (second series), hits give low values 1 | locus YJL187C, strain SWE1, hits give low values 0.988 | locus YJR043C, strain POL32, hits give low values 1.03 | locus YJR066W, strain TOR1, hits give low values 0.966
